Assay outcomes (PubChem BioAssay)
Only some compounds are listed: those with a hit (about 0.65% of all), similar ones and a draw of the others.
SARS PLpro yeast-1 – qHTS of Yeast-based Assay for SARS-CoV PLP; S. cerevisiae expressing SARS-CoV PLpro, growth rescue; Potency, µM (top dose mostly 32.9 µM), inactives show top-dose activity, positive = growth rescue, most hits filed as activators; 0.19% of 330,000 active; also: potency is read from the fitted curve at half-maximal effect; 0% is about no effect; nearly all actives have a fitted effect of over 55% in size
NS1 inh – qHTS Assay for Inhibitors of Influenza NS1 Protein Function. 0.4% of 270,000 active. AID 2326, 2010. Potency, µM (top dose mostly 46.1 µM), for inactives: at the highest dose activity, positive = more growth; also: potency is read from the fitted curve at half-maximal effect; actives are rising curves; nearly all actives have a fitted effect of over 50% in size
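In this qHTS, NS1 from influenza A is expressed in budding yeast, where it slows growth. Cells are switched from glucose to 2% galactose medium (pH 6.0, -URA), treated with compound, and growth recovery is read at OD600.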
AMA1 RON2 block – qHTS for Inhibitors of AMA1-RON; Towards Development of Antimalarial Drug Lead: Primary Screen; Plasmodium falciparum AMA1 (3D7) - RON2 peptide interaction; AlphaScreen AMA1-biotinylated RON2 peptide binding; Potency, µM (top dose mostly 58.2 µM), for the others: at the top dose activity change, negative = inhibition, hits mostly inhibitors; 0.2% of 360,000 active; AID 720542, 2013; active = well fitted inhibition curve with a large enough effect; inconclusive = small, poorly fitted or top-dose-only effect; inactive = no such curve, though single readings can be large or run the other way;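 also: potency is read from the fitted curve at half-maximal effect; 0% = vehicle wells and -100% = peptide control; nearly all actives have a fitted effect of over 45% in size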
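AMA1 (3D7) with his tag at 25 nM final met compounds first, then biotinylated RON2 peptide at 25 nM; detection used donor plus acceptor beads, 10 µg/mL apiece, read by AlphaScreen after 30 min at room temperature.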
SARS PLpro yeast-2 – qHTS of Yeast-based Assay for SARS-CoV PLP: Hit Validation; shares compounds with SARS PLpro yeast-1; calls only; 19% of 1,000 active; yeast expressing SARS-CoV PLpro, growth phenotype rescue; call rule not given here
Numbers without * were called inactive; i = inactive; ? = inconclusive; · = no result shown; + = active, no number; ! = a repeat was not active; [ ] = remark or other dose. Unless noted, calls follow the shape of the full dose curve.

SMILES	SARS PLpro yeast-1	NS1 inh	AMA1 RON2 block	SARS PLpro yeast-2
CCOC(=O)c1oc2ccccc2c1CN1CCN(C(=O)c2ccccc2)CC1	3.55µM*	-35.1%	0.8%	i
CC(C)OC(=O)c1ccc(OC(=O)c2cccnc2)cc1	-5.9%	-9.5%	6.1%	·
CCN(CC)C(=O)CC(c1ccc(N(C)C)cc1)c1c(OC)cc(OC)c2ccc(=O)oc12 (configuration not stated)	-0.2%	-34.4%	-11.6%	·
CC(C)C(C)NC(=O)Cn1cnc2c(oc3ccccc32)c1=O (configuration not stated)	2.0%	-13.7%	14.2%	·
CCCCNC(=O)C1(C)CCN1Cc1ccc(C#N)cc1 (configuration not stated)	·	·	13.8%	·
Cc1cc(C)c2cc(C#N)c(N3CCCN(S(=O)(=O)c4ccccc4)CC3)nc2c1	·	·	-2.8%	·
CCOC(=O)C(C)/C(C)=N/NC(N)=S (configuration not stated)	?	-0.9%	97.1%	+
O=C(/C=C/c1cccs1)NC(=S)NNC(=O)Cc1cccs1	?	13.7%	128.1%	+
COc1cc(C(=O)OC(C)C(=O)NC(=O)NC2CCCCC2)ccc1OC(F)F (configuration not stated)	-6.0%	·	-4.0%	·
COc1cccc(-c2ccc3ncnc(NCc4cccs4)c3c2)c1	7.08µM*!	·	·	i
CCCCN(c1ccccc1)S(=O)(=O)c1cccc(C(=O)O)c1	0.5%	5.1%	11.8%	·
CN(c1nc2ccccc2[nH]c1=O)C1CCCCC1	-1.2%	-8.8%	-17.3%	·
CCOC(=O)/C(C#N)=C/c1c(OCC)n(CC)c2ccccc12	12.6µM*	-11.5%	1.1%	i
COC(=O)c1cccc(C23CC4(C2)[C@H](CN(Cc2cccnc2)[C@@H]4c2ccccc2)C3c2ccc(Cl)nc2)c1 (some centres not stated)	-3.4%	7.1%	-11.5%	·
CCOC(=O)C1=C(C)NC(C)=C(C(=O)OCC)C1C(=O)OCC(=O)NCc1ccco1	-5.0%	·	0.0%	·
CCCc1nnc(NC(=O)CSc2nnc(-c3ccco3)n2C)s1	0.7%	16.4%	19.2%	·
N#Cc1ccc(Oc2ccc(-c3nc4ccccc4nc3-c3ccccc3)cc2)cc1C#N	21.1%	-3.2%	-5.9%	·
Nc1nonc1-n1nnc(C(=O)N/N=C/c2cc(Br)ccc2O)c1CNc1ccccc1	?	7.9%	21.4%	·
Cc1ccccc1NC(=O)CC1SC(=O)N(c2ccccc2)C1=O (configuration not stated)	-14.0%	?	73.5%	·
Cc1cc(C)nc(NS(=O)(=O)c2ccc(NC(=S)NC(=O)CC(C)C)cc2)n1	?	-7.9%	-13.7%	i
Cc1c(Cl)cccc1N=C1SCCN1C(=O)CN1C(=O)NC2(CCCC2)C1=O	-6.9%	·	-6.7%	·
O=C(c1cccs1)N1C[C@@H](n2cc(C3CC3)nn2)[C@H](O)C[C@@H]1c1ccccc1	·	·	-6.8%	·
Cc1ccnc(NC(c2cccnc2)c2ccc3cccnc3c2O)c1 (configuration not stated)	-2.6%	0.0%	-80.0%	·
CCCCn1c(C)cc2c(c1=O)[C@H]1O[C@](CCCCN3C(=O)c4ccccc4C3=O)(Cc3ccccc31)O2	-1.6%[6.58 µM]	7.7%	·	·
Cc1ccccc1-n1nc2c(c1NC(=O)/C=C\c1ccc3c(c1)OCO3)CSC2	-25.3%	20.4%	-4.4%	·
SMILES	SARS PLpro yeast-1	NS1 inh	AMA1 RON2 block	SARS PLpro yeast-2
CCC(=O)Nc1sc2c(c1C#N)CC(C)(C)NC2(C)C	3.4%	-25.2%	-5.3%	·
c1ccc(-n2cnc3cc(NCc4ccccn4)ccc32)cc1	-13.2%	-0.5%	?	·
COc1ccc(C2C(C#N)=C(N)N(c3cccnc3)C3=C2C(=O)CC(C)(C)C3)cc1OC (configuration not stated)	6.0%	·	19.5%	·
N#CC1=C2SCN(c3ccccc3)CN2C(=O)CC1c1ccccc1Cl (configuration not stated)	3.5%	-25.6%	-6.3%	·
CC(C)CN1CN(Cc2ccccc2)CNC1=S	12.6µM*	8.5%	5.4%	+
NC(=O)c1ccccc1NC(=O)COC(=O)C1(c2ccccc2)CC1	-1.4%	·	-18.1%	·
CC1(OC(=O)C2CCCC2)C(=O)C=C2C=C(c3ccsc3)OC=C2C1=O (configuration not stated)	0.2%	-27.0%	-26.3%	·
Cc1cccc(-c2cccc(NC(=O)C3CCCN(C(=O)c4csc(C)n4)C3)c2)c1 (configuration not stated)	-28.8%	2.5%	-8.2%	·
CC(C)(C)C(=O)NN=C1CCC(c2ccccc2)CC1 (configuration not stated)	0.3%	?	36.4%	·
CCCCCc1cc(=O)oc2c(C(CCN3CCCCC3)c3ccc(OC)cc3)c(OC)cc(OC)c12 (configuration not stated)	-0.6%	7.1%	-21.6%	·
